PubChem BioAssay AID1159580 (chemical genetic matrix, 2015)
“And” between values parts separate entries of the source, which are not always exact repeats. Identical values can stand only once. In all, about 5,500 compounds went through this assay and about 2,000 (36%) were called active. Roughly 18% stayed inconclusive and do not appear here. Rule as the data show it: active = normalized growth mostly below about 0.91 (no sharp cut-off); inconclusive = no clear call, values can overlap the other calls; inactive = mostly above about 0.92. Some of the results follow.

Experiment: chemical genetic growth profiling, strain panel (AID 1159580);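 also: tested at 20 µM; growth read once vehicle control cultures reached saturation at 30 °C; 1 = growth at the plate median or of vehicle wells; lower values mean less growth of the strain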
Settings: S. cerevisiae deletion strains, growth OD

Measured: normalized growth

CCn1cc(C(=O)O)c(=O)c2cc(F)c(N3CCNCC3)nc21
inactive: locus YAL013W, strain DEP1, active compounds read low 1.01 | locus YAL021C, strain ccr4, active compounds read low 0.939 | locus YAL026C, strain drs2, active compounds read low 0.985 | locus YAL030W, strain snc1, active compounds read low 0.982 | locus YBL061C, strain skt5, active compounds read low 0.991 | locus YBR009C, strain hhf1, active compounds read low 0.992 | locus YBR021W, strain FUR4, active compounds read low 1.01 | locus YBR023C, strain chs3, active compounds read low 0.983 | locus YBR171W, strain sec66, active compounds read low 0.984 | locus YBR229C, strain ROT2, active compounds read low 1.01 | locus YBR231C, strain swc5, active compounds read low 0.998 | locus YBR279W, strain paf1, active compounds read low 0.982 | locus YCL011C, strain gbp2, active compounds read low 0.987 | locus YCL016C, strain dcc1, active compounds read low 0.986 | locus YCL029C, strain bik1, active compounds read low 1 | locus YCL061C, strain MRC1, active compounds read low 0.987 | locus YCL069W, strain vba3, active compounds read low 0.97 | locus YCR088W, strain abp1, active compounds read low 0.982 | locus YDL005C, strain med2, active compounds read low 0.978 | locus YDL035C, strain GPR1, active compounds read low 1.02 | locus YDL040C, strain nat1, active compounds read low 0.983 | locus YDL074C, strain BRE1, active compounds read low 1 | locus YDL101C, strain DUN1, active compounds read low 1.01 | locus YDL134C, strain PPH21, active compounds read low 1.03 | locus YDL185W, strain tfp1, active compounds read low 1.03 | locus YDL192W, strain arf1, active compounds read low 1.02 | locus YDR001C, strain nth1, active compounds read low 0.978 | locus YDR069C, strain doa4, active compounds read low 0.982 | locus YDR101C, strain arx1, active compounds read low 1 | locus YDR137W, strain rgp1, active compounds read low 0.939 | locus YDR159W, strain sac3, active compounds read low 0.962 | locus YDR162C, strain NBP2, active compounds read low 1.02 | locus YDR195W, strain ref2 0.97 | locus YDR297W, strain sur2, active compounds read low 0.971 | locus YDR318W, strain mcm21, active compounds read low 1.02 | locus YDR334W, strain swr1, active compounds read low 0.974 | locus YDR335W, strain msn5, active compounds read low 0.979 | locus YDR388W, active compounds read low 1.01 | locus YDR392W, strain spt3, active compounds read low 0.946 | locus YDR502C, strain sam2, active compounds read low 1.01 | locus YEL003W, strain gim4, active compounds read low 0.985 | locus YEL037C, strain rad23, active compounds read low 0.975 | locus YEL061C, strain CIN8 (second series), active compounds read low 0.979 | locus YEL061C, strain CIN8, active compounds read low 1.01 | locus YER015W, strain faa2, active compounds read low 0.982 | locus YER016W, strain bim1, active compounds read low 0.984 | locus YER110C, active compounds read low 1.02 | locus YER111C, strain swi4, active compounds read low 0.985 | locus YER155C, strain BEM2 (second series), active compounds read low 0.956 | locus YER155C, strain BEM2, active compounds read low 1.01 | locus YER167W, strain BCK2, active compounds read low 1.03 | locus YFR010W, strain ubp6, active compounds read low 0.984 | locus YGL078C, strain dbp3, active compounds read low 1.01 | locus YGL086W, strain mad1, active compounds read low 1.01 | locus YGL167C, strain pmr1, active compounds read low 0.976 | locus YGL173C, strain kem1, active compounds read low 0.98 | locus YGL227W, strain vid30, active compounds read low 0.987 | locus YGL240W, strain doc1, active compounds read low 0.975 | locus YGL248W, strain PDE1, active compounds read low 1.01 | locus YGL253W, strain hxk2, active compounds read low 0.994 | locus YGR135W, strain pre9, active compounds read low 1.03 | locus YGR252W, strain gcn5, active compounds read low 1.01 | locus YHR013C, strain ard1, active compounds read low 0.966 | locus YHR027C, strain rpn1, active compounds read low 0.994 | locus YHR030C, strain SLT2, active compounds read low 1.01 | locus YHR079C, strain IRE1 (second series), active compounds read low 1.01 | locus YHR079C, strain IRE1, active compounds read low 1.03 | locus YHR094C, strain hxt1, active compounds read low 1.02 | locus YHR129C, strain ARP1, active compounds read low 1.01 | locus YHR142W, strain chs7, active compounds read low 0.984 | locus YHR200W, strain rpn10, active compounds read low 1.01 | locus YIL066C, strain RNR3, active compounds read low 1.02 | locus YIL073C, strain SPO22, active compounds read low 1.08 | locus YIL125W, strain kgd1, active compounds read low 1.01 | locus YIR030C, strain dcg1, active compounds read low 1.01 | locus YJL092W, strain hpr5, active compounds read low 0.991 | locus YJL095W, strain BCK1 (second series), active compounds read low 0.985 | locus YJL095W, strain BCK1, active compounds read low 1 and 1.04 | locus YJL115W, strain asf1, active compounds read low 0.963 | locus YJL129C, strain trk1, active compounds read low 0.943 | locus YJL134W, strain LCB3, active compounds read low 1 | locus YJL154C, strain vps35, active compounds read low 0.961 | locus YJL164C, strain tpk1, active compounds read low 0.992 | locus YJL166W, strain qcr8, active compounds read low 0.981 | locus YJL168C, strain set2, active compounds read low 1.01 | locus YJL187C, strain SWE1 (second series), active compounds read low 1 | locus YJL187C, strain SWE1, active compounds read low 0.981 | locus YJR043C, strain POL32, active compounds read low 0.992
